The panel holds about 83,000 compounds, 20% with a hit somewhere; the sample as a whole holds those more often.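 Plates (96-well) were seeded with cells, treated with compound at one concentration, and incubated for 48 hours before percent growth was determined.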 Values without a mark were called inactive. Activity calls are given as the source filed them.

In the assay the test system is NCI-H460 lung. The assay can be described thus: NCI-60 one-dose screen, 48 h (100 = growth as untreated, 0 = no growth, -100 = all killed). The conditions noted are these: 10 µM unless noted. The method, then:
Growth inhibition of the NCI-H460 human Non-Small Cell Lung tumor cell line is measured as a screen for anti-cancer activity. Cells are grown in 96 well plates and exposed to the test compound for 48 hours. Compounds are tested at a single concentration, which is 10^-5 M for most compounds. The reported endpoint is percent growth (GI% or GIPRCNT), where numbers from 0 - 100% represent growth inhibition, and numbers from -100% - 0 represent cell death. For example, a value of 40 represents 60% growth inhibition. A value of 0 means no net growth occurred over the course of the experiment. A value of -40 indicates 40% of cells at the beginning of the experiment died by the end of the experiment. A value of -100 means all cells are dead at the end of the experiment.
NCI-60 Human Tumor Cell Lines Screen was performed using the standard one-dose NCI protocol, which is described in more detail at https://dtp.cancer.gov/discovery_development/nci-60/default.htm.
Compounds with GIPRCNT values below 10 were considered active. Activity score was based on GIPRCNT using the following formula: […]
Score is 0 for GIPRCNT values of 100 or above, 50 for GIPRCNT values of 0, and 100 for GIPRCNT values of -100.
With `COC(=S)SCN(CSC(=S)OC)c1ccc(Cl)cc1`, the growth was 87%.
Take `O=C(O)c1cn(C2CC2)c2cc(N3CCN(Cc4nc5c(cnn5-c5ccc([N+](=O)[O-])cc5)c(=O)[nH]4)CC3)c(F)cc2c1=O`: the growth is 105%.
Then `COc1cccc(-n2cc(-c3nc(Nc4cc(C)[nH]n4)c4ccccc4n3)nn2)c1`, with 44.9%; and `CCC(c1ccc(O)cc1)C(CC)c1ccc(O)c(F)c1` (stereo not given), with 98.9%.
Consider `CC(C)(C)n1cc(-c2ccnc(NCCCNS(=O)(=O)c3cccc4ccccc34)c2)c(-c2cccc(O)c2)n1`, for which the growth is 2.1% (active).
Then `CCN(CC)CCCC(C)N/C(=C1\C(=O)NC(=O)\C1=C(/NC(C)CCCN(CC)CC)c1cccc(OC)c1)c1cccc(OC)c1` (stereo not given), with -38.1% (active).
For the compound `Cn1cc(-c2nc(-c3c[nH]c4ccccc34)cs2)c2cccnc21`, the growth was 16.8%.
As for `O=C(/C=C\c1ccc2ccccc2n1)c1cc(Cl)ccc1O`, the growth is 78.9%.
For `Nc1cccc(NC(=O)C(=O)Nc2cccc(N)c2)c1`, the growth was 117%.
For the compound `O=C1/C(=C/c2ccc(F)cc2)CN(C(=O)CCN2CCC(=NO)CC2)C/C1=C\c1ccc(F)cc1`, the growth is -26.9% (active).
For `O=C(CN1CCOCC1)Nc1ccc(Cn2nnc3c2C(=O)c2nnn(Cc4ccc(NC(=O)CN5CCOCC5)cc4)c2C3=O)cc1`, the growth was 5.66% (active).
Then `O=S(=O)(NCCCNc1cc(-c2cn(-c3ccccc3)nc2-c2cccc(O)c2)ccn1)c1ccccc1`, with 39%; and `O=c1c2c3c(sc2n2c(CCl)nnc2n1Cc1ccccc1)CCCC3`, with -11.5% (active).
Then `CCOC(=O)c1ccc2c(c1)nc(/C=C/c1ccc(Cl)cc1)n2-c1cc(C(C)(C)C)[nH]n1`, with 59%; and `Cc1cc(-c2nc3ccccc3s2)ccc1NC(=O)COc1ccc(Cl)cc1`, with 92.8%.
In the case of `CC[C@H](CO)Nc1nc(NCc2ccccc2)n2ncc(C(C)C)c2n1`, the growth was 5.04% (active).
Under `CCOC(=O)C(CC)n1c(=O)c2cc(OC)c(OC)cc2c2cnc3[nH]ccc3c21` (stereo not given) stands 72.4%.
`CC1=C(C)C(=O)OC([C@](C)(O)[C@]2(O)CC[C@@]3(O)[C@@H]4C[C@H]5O[C@]56CC=CC(=O)[C@]6(C)[C@H]4CC[C@]23COC(=O)c2ccc(C)o2)C1` (stereo not given in full): the growth is -57.1% (active).
Then `O=c1c2cccc3c(Nc4ccccn4)ccc(c32)c2nc3ccccc3n12`, with 52.7%; and `NC(CC(=O)O)C(=O)OCc1ccccc1` (stereo not given), with 103%; and `COc1cc2cc(COc3nccc(-c4ccc(Cl)cc4)n3)c(=O)[nH]c2cc1OC`, with 86.2%.
For the compound `COc1ccc(-c2cc(-c3cccnc3)nc3sc4c(=O)n(-c5ccc(C)cc5)cnc4c23)cc1OC`, the growth is 101%.
Under `CCCCCCCCCC(=O)Oc1ccc(/C(=C(/C)c2ccccc2)c2ccc(OCCN3CCCC3)cc2)cc1` stands -7.47% (active); under `CCCCCC(=O)N(CCCC)CCCC`, 110%.
For the compound `COc1ccc(-c2csc(NC(=O)CN3CCN(c4cc5c(cc4F)c(=O)c(C(=O)O)cn5C4CC4)CC3)n2)cc1`, the growth is 3.8% (active).
As to `COc1cc(NCCCCN=C(N)NC(N)=NC(C)C)c2ncccc2c1`, the growth was 74.4%.
On to `CCCCNc1ccc2c3c1cccc3c(=O)n1c3ccccc3nc21`, for which the growth was 48.3%.
Then `O=C(O)c1ccc2c(c1Sc1ccccc1)C(=O)c1ccccc1C2=O`, with 100%.
Under `C=CCSc1nnc(-c2ccc(C(C)(C)C)cc2)n1-c1cccc(C(F)(F)F)c1` stands 29.3%.
Under `CCN(CC)CCCC(C)NCCCNc1cccc2cccnc12` (stereo not given) stands 101%.
Take `O=C(CN1CCN(c2cc3c(cc2F)c(=O)c(C(=O)N/N=C/c2ccccc2)cn3C2CC2)CC1)N/N=C\c1ccccc1`: the growth was 66.3%.
Under `O=C1Nc2ccccc2C12CC(c1ccc(Cl)cc1)=NN2` (stereo not given) stands 97.9%.
Under `CNC(=O)c1cc(Oc2ccc3nc(NC(=O)Nc4ccc(CN5CCOCC5)c(C(F)(F)F)c4)sc3c2)ccn1` stands 9.7% (active).
Under `CSc1nc(NCCCNc2ccnc3cc(Cl)ccc23)cc(-c2ccccc2)n1` stands 70%.
As for `C/C(=C(/c1ccc(O)cc1)c1ccc(OCCN(C)C)cc1)c1ccccc1`, the growth was 93.7%.
Under `O=S(=O)(Nc1ccc(Cl)cc1Cl)c1ccc(-c2cnc(C3CC3)o2)cc1` stands 12.7%; under `COc1cccc(/C=C\C(=O)c2ccccc2)c1`, 78%.
Then `CCCCCCCCCCCCCCCCNCCC[C@@H](C)[C@H]1CC[C@H]2[C@@H]3[C@H](OCCCN)C[C@@H]4C[C@H](OCCCN)CC[C@]4(C)[C@H]3C[C@H](OCCCN)[C@]12C`, with -45.5% (active).
Under `CNCCCn1c2c(c3ccc([N+](=O)[O-])cc3c1=O)C(=O)c1cc(OC)cnc1-2` stands -70.4% (active); under `C=C1CCC2C3(C)COC(c4ccccc4Br)OC3CCC2(C)C1C/C=C1/C(=O)OCC1OC(C)=O` (stereo not given), 1.8% (active).

The values above are taken from PubChem BioAssay (NCI).
